# KCNH2 3.1 inh: KCNH2 3.1 (human) potassium channel inhibition; actives 0.95% (n = 340,000); AID 720553; U2OS KCNH2 3.1, thallium flux FluxOr; stronger effect = lower value; activity change, % (tested at about 1.8 µM);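 active = maximum activity change below -70%; inconclusive = maximum activity change from -70% to -50%; inactive = maximum activity change above -50%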;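 also: thallium influx rate constant from kinetic fluorescence after stimulation buffer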
#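 Kinetic fluorescence (2 min after stimulation buffer) measures Tl+ influx through KCNH2 3.1 expressed by viral transduction in U2OS cells; the rate constant is normalized against DMSO controls serving as positive and negative references.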
# Coupling enz: counter-screen for Giardia aldolase inhibitors: coupling enzyme system; actives 0.67% (n = 290,000); coupling enzyme system counterscreen, AmpLite Red fluorescence; activity change, negative = inhibition, % at 58.2 µM, hits read low; in the data active = activity change below about -30%
#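 First, compound is pin-transferred into glyceraldehyde-3-phosphate coupling-enzyme reagent at 57.5 uM final and held 10 min at RT. Next, substrate, coupling system and AmpLite Red are added. After 20 min RT, fluorescence (525/598 nm) is read.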
# USP1-UAF1 inh: inhibitors of human USP1/UAF1 deubiquitinase; actives 0.23% (n = 390,000); AID 743255; O94782; recombinant USP1/UAF1, Ub-Rhodamine cleavage fluorescence; Potency, µM (doses to about 57.1 µM), for the others: at the top dose activity change, negative = inhibition, most hits filed as inhibitors; active = well fitted inhibition curve with a large enough effect; inconclusive = small, poorly fitted or top-dose-only effect; inactive = no such curve, though single readings can be large or run the other way; also: potency is read from the fitted curve at half-maximal effect; nearly all actives have a fitted effect of over 60% in size
# Target sequence (O94782 whole entry, looked up): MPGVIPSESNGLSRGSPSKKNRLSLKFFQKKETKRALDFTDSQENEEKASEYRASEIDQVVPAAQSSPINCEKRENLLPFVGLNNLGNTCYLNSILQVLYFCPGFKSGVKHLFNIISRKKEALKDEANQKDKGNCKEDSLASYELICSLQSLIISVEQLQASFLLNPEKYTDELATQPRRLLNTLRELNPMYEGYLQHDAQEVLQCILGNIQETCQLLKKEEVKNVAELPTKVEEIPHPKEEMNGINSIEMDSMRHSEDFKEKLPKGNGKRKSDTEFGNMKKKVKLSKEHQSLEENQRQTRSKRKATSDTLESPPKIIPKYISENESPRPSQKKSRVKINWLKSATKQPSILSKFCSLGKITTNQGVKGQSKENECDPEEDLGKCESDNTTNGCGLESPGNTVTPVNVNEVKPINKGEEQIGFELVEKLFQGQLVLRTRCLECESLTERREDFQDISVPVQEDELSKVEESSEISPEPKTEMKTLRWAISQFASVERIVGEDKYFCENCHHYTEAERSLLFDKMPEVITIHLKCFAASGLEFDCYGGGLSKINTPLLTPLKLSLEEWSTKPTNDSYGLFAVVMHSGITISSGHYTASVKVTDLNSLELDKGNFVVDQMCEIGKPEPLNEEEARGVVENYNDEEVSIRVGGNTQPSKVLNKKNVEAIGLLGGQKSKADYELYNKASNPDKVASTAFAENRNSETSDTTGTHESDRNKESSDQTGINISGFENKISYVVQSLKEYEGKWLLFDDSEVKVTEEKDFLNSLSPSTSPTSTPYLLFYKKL
#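 In this screen, compounds sit with the deubiquitinase complex (1nM) for 15 min at room temperature before Ub-Rho is added at 150nM final. Fluorescence rise is then followed for 6 reads every 60 seconds.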
# Giardia kill: Giardia lamblia killing; Giardia lamblia trophozoite viability; activity change, % at 7.66 µM, hits read low; actives 0.15% (n = 340,000); in the data active = activity change below about -80%; inconclusive = between about -30% and that limit;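 also: parasites exposed to compound for two days anaerobically before the ATP read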
#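 ATP-content bioluminescence gauges trophozoite survival. Cells (100/well) receive compound and incubate anaerobically for 48 hrs at 37 deg C; detection reagent follows for 15-30 min at room temperature.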
# KCNH2 WT inh: inhibitors of human wildtype KCNH2 potassium channel; Q12809; U2OS, BacMam KCNH2, thallium flux FluxOr; stronger effect = lower value; activity change, % at 1.84 µM; actives 0.37% (n = 340,000); AID 720551;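 active = maximum activity change below -70%; inconclusive = maximum activity change between -70% and -50%; inactive = maximum activity change above -50%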
#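 U2OS cells transduced with wild-type KCNH2 virus are loaded with FluxOr dye for 45 min, and thallium flux is measured in kinetic reads before and after stimulation buffer. Rate constants are normalized to DMSO controls.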
# An asterisk follows results filed as active; i = inactive; ? = inconclusive; · = no result shown; ! = not confirmed by another sample. Shown are actives, neighbours in structure and some others; about 1.7% of the full set was active somewhere. % is scaled to controls: 0 for no effect and ±100 for the full control effect.
SMILES,KCNH2 3.1 inh,Coupling enz,USP1-UAF1 inh,Giardia kill,KCNH2 WT inh
CC(=O)N1CCCc2cc(S(=O)(=O)N(C)CC(=O)Nc3ccc(C)cc3C)ccc21,·,·,-9.5%,·,·
O=C(Nc1ccc2nc(-c3ccco3)c(-c3ccco3)nc2c1)NC1CC1,7.4,-37.2*,?,-13.9,-0.7
CCc1ccc2[nH]c(=O)c(CN(Cc3ccc(OC)cc3)Cc3nnnn3CCOC)cc2c1,-12.5,-74.2*,-9.2%,-1.3,10.1
Cc1ccc(-c2c(C(=O)N/N=C/c3ccoc3)nnn2-c2nonc2N)cc1,-5.5,-0.2,-13.2%,5.5,2.8
O=C(NCc1ccco1)Nc1ccc2nsnc2c1,1.0,-37.6*,-15.3%,-3.7,1.4
CC(Nc1cc(N2CCN(S(C)(=O)=O)CC2)ccc1[N+](=O)[O-])c1ccccc1 (configuration not stated),-2.2,-19.0,-21.9%,13.2,2.2
COc1ccc(CNC(=O)c2cc3sccc3n2C)cc1,·,·,-8.8%,·,·
COc1ccccc1CNC(=O)Cn1c(=O)oc2cc(S(=O)(=O)NCc3ccccc3)ccc21,·,·,-28.9%,·,·
O=C(Nc1ccccc1Oc1cccnc1)C1CCCN(Cc2ccccc2O)C1 (configuration not stated),-6.3,0.1,-12.9%,31.7,50.3
O=C(Nc1cccc(Br)c1)N1CCC(CN2CCCCC2)CC1,·,·,1.5%,·,·
O=C(COC(=O)c1ccc([N+](=O)[O-])o1)NC1CCCC1,1.3,·,?,-7.8,6.2
CCCCCC/C=C1\CC(C(=O)OCC)Oc2ccccc21 (configuration not stated) (tested in a mixture with another compound),·,-2.1,·,·,·
O/N=C1\CCCc2oc3c(c21)CCCC3,-2.1,-30.9*,-4.6%,23.7,-5.4
O=C(CSCc1ccccc1)NCCc1ccc(F)cc1,-99.8*,0.3,-26.0%,-12.0,-7.9
O=C(NC1CCCCC1)c1ccc([N+](=O)[O-])o1,-20.2,-4.3,-18.3%,-95.2*,-21.1
O=C(Nc1ccccc1Cl)c1c(F)c(F)c(F)c(F)c1F,-23.1,·,-12.2%,-19.7,-14.1
CC1CCc2cccc3c2N1c1cc(C#N)c(C#N)cc1O3 (configuration not stated),-1.6,-0.7,28.2µM*,1.2,-5.6
CC1(OC(=O)CCc2ccccc2)C(=O)C=C2C=C(c3ccc(C#N)cc3)N(CCN3CCOCC3)C=C2C1=O (configuration not stated),18.6,-31.2*!,?,7.7,-5.7
COc1ccc(C(=O)OCC(=O)NC(C)CCc2ccccc2)cc1OC (configuration not stated),80.1,-0.7,-20.8%,-1.6,-77.3*
O=C1NNC(c2ccccc2)=N/C1=C\c1ccccc1Cl,22.6,-14.7,17.8µM*,10.1,-9.8
CC(C)n1cc(C(=O)c2ccccc2O)cc(C#N)c1=O,-7.7,4.3,-2.2%,-5.2,-0.4
CCOC(=O)c1cccc(NC(=O)C2CCN(S(=O)(=O)c3cn(C)cn3)CC2)c1,·,·,-22.4%,·,·
CCN(CC)c1ccc2cc(NC(=O)CCC(=O)O)c(=O)oc2c1,-8.5,-0.5,28.2µM*,-25.4,9.6
O=C(Nc1ccc(N2CCOCC2)cc1)Nc1ccc2nc(-c3ccco3)c(-c3ccco3)nc2c1,5.7,-11.2,-12.9%,7.3,-20.4
O=C(CNC(=O)/C(=C/c1ccccc1)NC(=O)c1ccc(Br)cc1)OCc1ccccc1,-85.2*,9.0,-15.5%,-8.0,i
SMILES,KCNH2 3.1 inh,Coupling enz,USP1-UAF1 inh,Giardia kill,KCNH2 WT inh
O=C(/C=C/c1ccc(O)c(O)c1)c1ccc(O[C@@H]2O[C@H](CO)[C@@H](O)[C@H](O)[C@H]2O)c(O)c1O,·,-10.9,·,·,·
CCn1c(=O)c2c(nc3n2CCCN3CCc2ccc(OC)c(OC)c2)n(C)c1=O,-71.9*,0.6,-8.6%,-13.0,1.3
[O-][n+]1c2ccccc2c2n1CCCN=C2c1ccc(Cl)cc1,2.8,·,-15.7%,-84.4*,16.6
COc1ccc(NC(=O)c2cc3c([nH]c2=O)CC(c2ccccc2)CC3=O)cc1 (configuration not stated),·,·,12.7%,·,·
O=C(COc1ccccc1F)Nc1ccc2nc(SCC(=O)N3CCCC3)sc2c1,·,·,-13.5%,·,·
CCC1(CC)SCCNC1=O,-1.4,·,-17.1%,-3.1,-281.9*
COc1cc(NC(=O)Cn2ccn(-c3cc(C)cc(C)c3)c(=O)c2=O)cc(OC)c1,·,·,-5.6%,·,·
CSc1nnnn1CCn1nnnc1SC,-8.7,2.6,-15.6%,11.5,-243.2*
COc1ccccc1N1CCN(CCCn2c(=S)[nH]c3ccccc3c2=O)CC1,-27.7,2.4,-20.9%,6.4,39.3
CCn1c(SCC(=O)Nc2ccccc2C(=O)OC)nnc1-c1cccc(C)c1,-170.8*,-1.3,4.8%,13.2,-0.3
CN=c1scc(C)n1/N=C/c1ccc(O)c(O)c1O,11.0,-59.2*,-8.2%,?,-3.5
CCCN1CNc2c(c(=O)[nH]c(=S)n2CCc2ccc(Cl)cc2)C1,·,·,·,-6.5,·
O=C(Nc1nc(-c2cccc3ccccc23)cs1)c1ccc2c(c1)S(=O)(=O)c1ccccc1C2=O,-106.1*,0.5,-16.5%,-14.3,-33.4
CN=c1scc(-c2cccs2)n1/N=C/c1ccccc1O,-2.6,-4.2,-21.3%,?,-2.9
C/C(=C\COc1c2ccoc2cc2oc(=O)ccc12)CCC(O)C(C)(C)O (configuration not stated),·,0.4,·,·,·
COc1cccc(Cn2c(=O)c(CCc3ccccc3)nc3cnc(N4CCOCC4)nc32)c1,·,4.3,·,·,·
O=C(CCC(=O)Nc1ccc(Cl)cc1Cl)N/N=C/c1ccc([N+](=O)[O-])o1,-10.7,-15.8,-22.0%,-82.0*,11.9
Clc1ccc(N2CCN(Cc3cc4ccccn4n3)CC2)cc1,·,-1.5,·,·,·
Cc1ccc(NC(=O)Cn2c(=O)n(-c3ccccc3)c(=O)c3ccc(C(=O)NCc4ccc5c(c4)OCO5)cc32)c(C)c1,·,·,-18.3%,·,·
O=C(CCCN1CCC(C(=O)c2ccc(F)cc2)CC1)c1ccc(F)cc1,-103.3*,1.0,-6.6%,-8.5,-74.1*
COC(=O)CN1CCC(=O)c2ccccc2S1(=O)=O,·,-0.3,·,-3.0,·
Cc1ccccc1OCCCn1c(CCNC(=O)C2CCCCC2)nc2ccccc21,·,·,?,-10.4,·
COc1cc2c(C)nc3c(c(C)nn3-c3ccccc3)c2cc1OC,-80.8*,1.5,-16.4%,9.1,17.7
Cc1ccccc1NC(=O)c1cc([N+](=O)[O-])ccc1NCCN1C(=O)CCC1=O,-159.0*,0.3,-3.5%,-5.4,4.5
Cc1ccc(N2CCN(C(=O)c3cc4cc5ccc(C)cc5nc4s3)CC2C)cc1 (configuration not stated),·,·,-22.4%,·,·
O=C(Nc1ccccc1)c1ccc(NCCN2C(=O)CCC2=O)c([N+](=O)[O-])c1,23.7,0.3,7.6%,6.4,-0.1
O=C(COc1ccccc1F)Nc1ccc(OCc2cc(=O)n3ccccc3n2)cc1,·,·,-21.5%,·,·
O=[N+]([O-])c1cccc(OCCCN2CCC(Cc3ccccc3)CC2)c1,-88.0*,·,-11.3%,11.6,-85.6*
Cc1c(C(=O)NCc2ccc(OC(C)C)cc2)sc2ncnc(N(C)C3CCCCC3)c12,·,·,-10.7%,·,·

# Bioassay records deposited in PubChem BioAssay by National Center for Advancing Translational Sciences (NCATS).
